# Shown are actives, neighbours in structure and some others; about 5.2% of the full set was active somewhere.
# GRIN3A LBD mod: modulators (binders) of human NR3A ligand-binding domain; NR3A LBD differential scanning fluorimetry, Tm shift; 0% = protein alone, 100% = glycine-bound protein; AID 1259313; Tm shift relative to glycine control, % at 25 µM; actives 2.5% (n = 340,000);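 active = melting temperature shift of at least 10% of the positive control shift, at one fixed dose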
# NadD inh: NadD (S. aureus) enzyme inhibition; AID 602399; inhibition, % at 20 µM; actives 0.78% (n = 360,000); purified NadD enzyme, colorimetric absorbance read-out; in the data active = inhibition above about 26%
# esBAF inh: blocks esBAF chromatin remodeling in mouse ES cells; Bmi1-luciferase knock-in reporter, 24 h; 100% = twice the neutral-well signal; AID 602393; reporter increase, % at 12.5 µM; actives 2% (n = 350,000); in the data active = activation above about 40%; inconclusive = no clear call, values can overlap the other calls;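 note: 0% = median of the plate's neutral control wells and 100% = double that signal; a rise in the Bmi1 reporter signal indicates esBAF inhibition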
# SMARCA2 act: SMARCA2 function activation, primary screen | MG213 cells, MMTV-luciferase reporter, dexamethasone, overnight | activation, % at 9.1 µM | actives 1% (n = 370,000); in the data active = activation above about 7.8%;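 note: 0% = vehicle wells and 100% = reference activator wells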
# Vif imaging: HIV Vif inhibition. HEK293T cells, Vif self-association by quenched fluorescence, imaging, 24 h. inhibition, % at 7.49 µM. actives 0.35% (n = 340,000). AID 602346; in the data active = inhibition above about 50%, passing the limit was not always enough; inconclusive = no clear call, values can overlap the other calls; inactive = below about 31%
# SKN-1 block: C. elegans SKN-1 inhibition. C. elegans VP596 Pgst-4::GFP/RFP ratio, acrylamide-induced, 24 h. inhibition, % at 21.8 µM. actives 0.49% (n = 360,000). AID 624304;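 active = interference check ratio from 0.5 to 1.5 plus GFP to RFP signal ratio inhibition reaching or exceeding a fixed threshold, cut at about 30% in these data, passing the limit was not always enough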
# Active calls of the source: *; ? = inconclusive; . = not tested or not shown; + = active, no number.
SMILES,GRIN3A LBD mod,NadD inh,esBAF inh,SMARCA2 act,Vif imaging,SKN-1 block
CN(CC(=O)Nc1c(Cl)cccc1Cl)C(=O)CNC(=O)c1sc2ccccc2c1Cl,19*,2,35,-1,-2,-18
CC1CCN(Cc2c(C(=O)N/N=C/c3ccc(C(F)(F)F)cc3)nnn2-c2nonc2N)CC1,6,4,-2,-2,10,6
COC(=O)c1ccc(OCCOc2ccccc2C)cc1,2,-4,19,0,0,5
COc1cccc(/C=N/NC(=O)c2cccc(N3CCCC3=O)c2)c1,-1,-2,73*,5,0,19
Cc1ccnc(SCCn2c(N3CCC(C)CC3)nc3c2c(=O)[nH]c(=O)n3C)n1,13*,-2,7,-2,-5,11
CCn1c2ccccc2c2cc(NC(=O)CSc3nnc(-c4cccc(OC)c4)n3N)ccc21,-3,20,.,-4,-6,20
O=C(OCCc1ccccc1)c1cc(O)c(O)c(O)c1,-7,-2,-9,4,51*,-13
Nc1nc(-c2ccc(NC(=O)c3ccco3)cc2)cs1,2,-5,-67,3,10,6
O=C(CNS(=O)(=O)c1ccc(Br)s1)N1CCC(N2CCCCC2)CC1,13*,-2,1,0,9,8
O=C(O)c1ccc(NS(=O)(=O)c2ccc(Cl)c(C(=O)Nc3ccccc3)c2)cc1,-2,-2,1,2,20,2
COc1ccccc1C(=O)Nc1ccc2c(c1)C(=O)N(C)C[C@H](OC)[C@H](C)CN(C(C)=O)[C@H](C)CO2,.,.,2,.,.,.
Cc1cccc(-c2cc(C(=O)NCc3ccccn3)c3ccccc3n2)c1,16*,1,.,-1,-8,-3
Cc1ccc(N2C(=O)c3ccccc3C2=O)cc1,0,1,.,-2,-2,1
O=C(Cc1cccc2ccccc12)NCC1CCCO1 (stereo not given),13*,2,-2,-1,.,4
CCc1ccc(Nc2ncccc2C#N)cc1,-4,-7,28,-2,8,20
O=C(Oc1ccc(-c2ccccc2)cc1)N1CCOCC1,-2,4,62*,2,-3,5
Cc1noc(C)c1NC(=O)Nc1ccc2c(c1)C(=O)N([C@@H](C)CO)C[C@@H](C)[C@@H](CN(C)Cc1ccc3c(c1)OCO3)OCCCC[C@@H](C)O2,.,.,-4,.,.,.
Cc1ccc(S(=O)(=O)N(C)CC(=O)OCC(=O)NC(c2ccccc2)c2ccccc2)cc1,24*,-3,.,2,-1,5
Cc1cccc(NC(=O)Cc2noc3ccccc23)c1,-1,1,60*,4,14,-4
COc1ccc(CC(=O)Nc2ccc(-c3noc(-c4cc(OC)c(OC)c(OC)c4)n3)cc2)cc1,0,-4,2,0,+,-17
Cc1ccccc1-n1c(SCC(=O)N/N=C/c2c(C)nn(-c3ccccc3)c2C)nc2ccccc2c1=O,20*,29,.,-2,-3,6
CC(C)C(=O)Nc1ccc(NC(=S)NC(=O)c2cc3ccccc3o2)cc1,17*,-5,.,0,0,2
O=C(NC1CS(=O)(=O)CC1NCc1ccccc1)c1ccccc1 (stereo not given),0,1,8,-1,11,37*
Cc1ccccc1-c1nsc(SCC(=O)Nc2ccc3c(c2)OCO3)n1,3,-2,.,2,1,3
CN1C(=O)c2cc(NC(=O)c3ccc(F)c(F)c3)ccc2OC[C@H]2O[C@H](CC(=O)N3CCOCC3)CC[C@@H]21,.,.,-6,.,.,.
SMILES,GRIN3A LBD mod,NadD inh,esBAF inh,SMARCA2 act,Vif imaging,SKN-1 block
COC(=O)c1ccc(S(=O)(=O)N2CCCCCC2)cc1,0,-2,-3,-2,0,35*
COc1cccc(COC(=O)c2ccc3c(c2)NC(=O)C(C)S3)c1OC (stereo not given),1,-11,-6,0,-3,-4
C/C(CC(=O)Nc1ccc(Cl)c(C(F)(F)F)c1)=N\NC(=O)c1cc2ccccc2cc1O,30*,36*,.,-1,-6,16
O=C(c1ccccc1)c1ccc(C(=O)O)c(C(=O)O)c1,-1,-4,0,3,-5,9
Cc1cccc(/C(N)=N/OC(=O)c2cccc3ccccc23)c1,.,-4,49*,0,6,4
O=C(O)CCCN1C(=O)/C(=C/c2cn(-c3ccccc3)nc2-c2cccs2)SC1=S,3,34*,.,-3,-20,6
